# Results published in PubChem BioAssay AID2283193 (EPA ToxCast).
# Records with an inconclusive call do not appear. The source made the active and inactive calls. How the source made its calls: active means hit-call score of the fitted dose curve at least 0.9, where 1 is the maximum; inconclusive means response in the unintended direction; inactive means score below 0.9.
# Target: human Protein Kinase C, zeta (PKCz), PRKCZ (gene 5590) (UniProt Q05513)
# Test: NVS_ENZ_hPKCz: NovaScreen (NVS) Enzymatic Assay for human Protein Kinase C, zeta (PKCz)
# Experimental: NVS_ENZ_hPKCz is a biochemical, single-readout assay that uses extracted gene-proteins in a cell-free assay. Measurements were taken 1 hour after chemical dosing in a 384-well plate.NVS_ENZ_hPKCz is one of one assay component(s) measured or calculated from the NVS_ENZ_hPKCz assay. It is designed to make measurements of enzyme activity, a form of enzyme reporter, as detected with fluorescence intensity signals by Fluorescence and electrophoretic mobility shift technology.Data from the assay component NVS_ENZ_hPKCz was analyzed into 1 assay endpoint. This assay endpoint, NVS_ENZ_hPKCz, was analyzed in the positive analysis fitting direction relative to DMSO as the negative control and baseline of activity. Using a type of enzyme reporter, loss-of-signal activity can be used to understand changes in the enzymatic activity as they relate to the gene PRKCZ. Furthermore, this assay endpoint can be referred to as a primary readout, because this assay has produced multiple assay endpoints where this one serves a enzymatic activity function. To generalize the intended target to other relatable targets, this assay endpoint is annotated to the kinase intended target family, where the subfamily is serine/threonine kinase.
# Binding assays used specific radioligands (tritiated, iodinated) with non-radioactive competitive displacement ligands in agonist or antagonist protocols (as indicated) and various reference compounds and inhibitors to titrate specific binding to receptors and transporters. Most enzyme assays (CYPs, kinases, phosphatases, proteases, HDACs) used recombinant protein and specific substrates (fluorescence mostly, some colorimetric and radioactive) and inhibitors, followed by a biochemical separation of substrate and product. All assays for the biochemical HTS were initially run in duplicate at a single concentration (10 uM for CYP450 assays and 25 uM for all others). Assay-chemical combinations meeting a pre-defined threshold (e.g., 30% inhibition and other criteria defined below) were then run in singleton concentration-response format with maximum concentration of 20 uM for CYPs and 50 uM for all others. Each assay was run with positive and negative controls, and concurrent controls on every plate. The follow-up (secondary) screen tested active chemical-pairs in concentration series, as well as a few additional assays not tested in the primary screen, some selected negative inactives, and several cases re-run in the concentration series for confirmatory purposes.
# Sequence of human Protein Kinase C, zeta (PKCz), PRKCZ (gene 5590) (Q05513 whole entry, looked up): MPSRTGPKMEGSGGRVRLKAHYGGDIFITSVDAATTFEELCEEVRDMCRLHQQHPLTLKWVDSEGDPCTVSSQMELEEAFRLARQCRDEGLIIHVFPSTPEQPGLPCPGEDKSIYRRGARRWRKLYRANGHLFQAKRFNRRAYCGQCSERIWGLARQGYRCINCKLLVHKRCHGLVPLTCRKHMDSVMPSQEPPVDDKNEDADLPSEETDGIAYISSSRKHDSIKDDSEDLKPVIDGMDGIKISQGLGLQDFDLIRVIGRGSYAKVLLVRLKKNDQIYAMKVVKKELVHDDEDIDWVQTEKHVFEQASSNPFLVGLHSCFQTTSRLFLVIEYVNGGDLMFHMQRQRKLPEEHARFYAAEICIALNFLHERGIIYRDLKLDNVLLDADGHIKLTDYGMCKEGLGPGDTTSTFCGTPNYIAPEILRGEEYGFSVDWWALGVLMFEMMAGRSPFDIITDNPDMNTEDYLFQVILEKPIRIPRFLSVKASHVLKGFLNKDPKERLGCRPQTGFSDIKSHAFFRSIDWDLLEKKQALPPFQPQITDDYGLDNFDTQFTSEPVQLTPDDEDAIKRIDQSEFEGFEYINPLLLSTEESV
row,Compound,outcome
1,CCCCC(CC)COC(=O)c1ccccc1C(=O)OCC(CC)CCCC (stereo not given),inactive
2,CCOP(=S)(OCC)Oc1ccc2c(C)c(Cl)c(=O)oc2c1,inactive
3,COCC(C)N(C(=O)CCl)c1c(C)csc1C (stereo not given),inactive
4,S=C1NCCN1,inactive
5,COC(=O)c1ccccc1S(=O)(=O)NC(=O)N(C)c1nc(C)nc(OC)n1,inactive
